NFkB transloc pot = enhancers of NFkB p65 translocation in HUVEC – imaging, IL-1B stimulus, high-content imaging, primary screen; activation, % at 2 µM; HUVEC IL-1B NFkB p65 nuclear translocation imaging; AID 819, 2007; hit rate 0.3% among 94,000;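 active = activation above 40%, about the mean plus 3 SD, also judged a hit on visual image review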;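 also: percent activation is computed from the nuclear over cytoplasmic p65 intensity ratio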
Cav3 T inh = Cav3.2 calcium influx blockers – cell-based, Fluo-4 calcium fluorescence, FDSS, MLSMR library, primary screen | B-score at 10 µM | hit rate 4% among 100,000 | Cav3.2-expressing cells; stronger effect = lower value;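 active = single-dose well whose peak fluorescence ratio is a statistical outlier from its plate by either plate-standardised score or position-corrected B-score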
Target sequence (O95180 whole entry, looked up): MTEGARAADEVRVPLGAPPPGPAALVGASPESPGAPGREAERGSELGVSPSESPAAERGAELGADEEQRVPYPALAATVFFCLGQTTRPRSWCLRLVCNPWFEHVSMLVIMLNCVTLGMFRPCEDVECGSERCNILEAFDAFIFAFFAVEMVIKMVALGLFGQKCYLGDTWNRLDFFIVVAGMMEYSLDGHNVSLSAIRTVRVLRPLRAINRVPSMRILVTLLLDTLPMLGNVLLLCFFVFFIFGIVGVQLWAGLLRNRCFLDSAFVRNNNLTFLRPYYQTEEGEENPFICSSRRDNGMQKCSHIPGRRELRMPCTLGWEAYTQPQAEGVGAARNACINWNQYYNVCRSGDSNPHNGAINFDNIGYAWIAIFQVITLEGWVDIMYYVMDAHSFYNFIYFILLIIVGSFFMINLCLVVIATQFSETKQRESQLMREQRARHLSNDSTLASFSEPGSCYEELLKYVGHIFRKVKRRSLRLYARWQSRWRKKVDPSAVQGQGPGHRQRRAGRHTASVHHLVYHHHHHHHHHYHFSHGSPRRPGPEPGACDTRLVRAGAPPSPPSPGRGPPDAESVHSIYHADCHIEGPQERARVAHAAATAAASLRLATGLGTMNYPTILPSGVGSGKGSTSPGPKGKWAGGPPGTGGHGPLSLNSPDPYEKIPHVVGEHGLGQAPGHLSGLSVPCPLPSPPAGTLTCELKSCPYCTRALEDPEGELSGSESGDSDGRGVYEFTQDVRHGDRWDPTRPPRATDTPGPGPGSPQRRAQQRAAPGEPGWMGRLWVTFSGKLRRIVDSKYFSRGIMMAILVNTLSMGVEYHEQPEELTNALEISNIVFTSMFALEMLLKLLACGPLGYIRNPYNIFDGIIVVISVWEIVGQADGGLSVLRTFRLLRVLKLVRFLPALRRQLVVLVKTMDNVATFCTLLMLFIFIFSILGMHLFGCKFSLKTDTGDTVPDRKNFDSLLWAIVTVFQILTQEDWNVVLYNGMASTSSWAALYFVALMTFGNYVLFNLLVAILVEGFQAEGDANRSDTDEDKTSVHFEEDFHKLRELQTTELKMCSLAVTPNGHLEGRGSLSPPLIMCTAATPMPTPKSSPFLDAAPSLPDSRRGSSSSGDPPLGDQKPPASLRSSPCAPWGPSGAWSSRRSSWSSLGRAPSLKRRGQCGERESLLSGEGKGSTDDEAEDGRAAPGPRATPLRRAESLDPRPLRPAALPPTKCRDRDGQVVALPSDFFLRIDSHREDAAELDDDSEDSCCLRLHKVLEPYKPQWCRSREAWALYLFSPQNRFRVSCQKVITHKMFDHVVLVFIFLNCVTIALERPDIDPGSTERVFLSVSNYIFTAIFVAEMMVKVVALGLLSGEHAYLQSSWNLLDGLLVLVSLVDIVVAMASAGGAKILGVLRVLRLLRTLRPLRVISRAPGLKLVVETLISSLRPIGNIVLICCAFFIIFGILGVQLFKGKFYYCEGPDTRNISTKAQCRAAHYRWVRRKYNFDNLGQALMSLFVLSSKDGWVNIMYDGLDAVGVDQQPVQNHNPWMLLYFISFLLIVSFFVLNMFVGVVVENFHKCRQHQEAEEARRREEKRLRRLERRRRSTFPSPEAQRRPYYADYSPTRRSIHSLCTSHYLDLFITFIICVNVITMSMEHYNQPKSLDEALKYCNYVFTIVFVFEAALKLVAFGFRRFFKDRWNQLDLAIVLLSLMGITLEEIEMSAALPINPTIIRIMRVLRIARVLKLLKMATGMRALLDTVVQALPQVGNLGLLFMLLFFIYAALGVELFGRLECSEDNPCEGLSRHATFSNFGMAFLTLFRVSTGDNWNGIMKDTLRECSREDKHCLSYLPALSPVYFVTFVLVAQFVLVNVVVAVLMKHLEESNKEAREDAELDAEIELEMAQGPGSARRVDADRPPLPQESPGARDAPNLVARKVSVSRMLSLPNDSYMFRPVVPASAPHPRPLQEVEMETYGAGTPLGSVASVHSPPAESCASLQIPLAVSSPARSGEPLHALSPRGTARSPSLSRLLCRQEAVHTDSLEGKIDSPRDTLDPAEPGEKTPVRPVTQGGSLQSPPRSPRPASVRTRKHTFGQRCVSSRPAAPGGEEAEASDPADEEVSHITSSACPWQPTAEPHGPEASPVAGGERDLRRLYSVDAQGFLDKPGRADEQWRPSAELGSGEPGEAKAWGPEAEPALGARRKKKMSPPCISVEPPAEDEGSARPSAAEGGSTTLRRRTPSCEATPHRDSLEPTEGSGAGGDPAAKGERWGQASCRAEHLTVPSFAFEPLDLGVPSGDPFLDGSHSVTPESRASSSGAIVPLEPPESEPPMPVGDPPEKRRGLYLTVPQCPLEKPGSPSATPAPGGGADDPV
IL1B NFkB inh = inhibitors of IL-1B driven NFkB p65 nuclear import, primary screen, imaging, HUVEC, IL-1B stimulus, high-content imaging; HUVEC IL-1B NFkB p65 nuclear translocation imaging; inhibition, % at 2 µM; hit rate 0.43% among 94,000; AID 796, 2007;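 active = inhibition above about 30% together with a positive call from visual inspection of the well image, limit read from the data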;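 also: nuclear over cytoplasmic p65 intensity ratio measured by imaging; 0% = IL-1B stimulated DMSO wells and 100% = unstimulated DMSO wells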
HUVEC tox IL1B = cytotoxicity in IL-1B stimulated HUVEC, primary screen, cytotoxicity control for IL-1B NFkB translocation project, imaging, Hoechst nuclear count, IL-1B stimulus; HUVEC cell count loss; cell count reduction, % at 2 µM; hit rate 0.41% among 94,000; AID 845, 2007;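 active = cell count reduction more than 3 SD above the screen-wide mean, cut at about 70% in these data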;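 also: normalized per plate to untreated control cells as the no-loss baseline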
An asterisk follows results filed as active; u = inconclusive; x = no result given. In the library only some 4.4% were active in any assay of this set; here they are far more common.

SMILES | NFkB transloc pot | Cav3 T inh | IL1B NFkB inh | HUVEC tox IL1B
CCc1ccc(NC(=O)CN2CCc3ccccc3C2)cc1 | 2 | -3.5 | -2 | -2
C=C1CCN([C@H](C(=O)NCc2ccc(Cl)c(Cl)c2)C(C)C)S(=O)(=O)c2ccccc21 | x | -0.87 | x | x
CCOC(=O)Nc1sc2nc(C)cc(C)c2c1-n1cccc1 | -23 | 0.84 | 23 | -6
CCCOc1cc(C)c(S(=O)(=O)n2ccc(C)n2)cc1C | -9 | -3.8* | 9 | 10
CCN(CC)S(=O)(=O)c1ccc(C(=O)N2CCCCC2)cc1 | -3 | 0.21 | 4 | -2
CCOC(=O)C1=C(SCC(=O)Nc2ccccc2)NC(=O)C(C#N)C12CCCCC2 (stereo not drawn) | -2 | -4.1* | 2 | 5
CS(=O)(=O)N(CC(=O)N1CCN(c2cccc(Cl)c2)CC1)c1cccc(F)c1 | 30 | -6.3* | -30 | 2
CCC(=O)N1CCc2cc(S(=O)(=O)N(CC)c3cccc(C)c3)ccc21 | -14 | 0.28 | 14 | 6
COc1ccc(N2CCN(c3oc(COc4ccc(Cl)cc4)nc3C#N)CC2)cc1 | -3 | -6.1* | 3 | 11
CCOCCCNCc1ccc(OC)c(OC)c1 | 23 | 1.6 | -23 | -5
Clc1ccccc1Sc1cnc2ccccc2n1 | -36 | -0.4 | 36* | -10
Cc1ccc(-c2nnn(CC(=O)N(c3ccccc3F)C(C(=O)NCC3CCCO3)c3c[nH]c4ccccc34)n2)cc1 (stereo not drawn) | 11 | -7.1* | -11 | -35
Cc1cc(O)c(C(C)C)cc1NC(=O)c1cccc(Cl)c1 | -5 | -2.3 | 5 | -15
O=[n+]1cc(-c2cccc3ccccc23)n([O-])c2c1CCC2 | 2 | 0.38 | -2 | 9
Cc1cc(C)c2cc(CN(Cc3ccco3)C(=O)NCc3ccccc3)c(=O)[nH]c2c1 | x | -7.1* | x | x
C=CCSC1=C(C#N)C2(CCCCC2)C(C#N)C(=O)N1 (stereo not drawn) | -1 | -0.034 | 1 | -8
Cc1ccccc1OCc1nnc(SCC(=O)NCc2ccccc2)n1C | -14 | 0.11 | 14 | 6
CCSc1nnc([C@@H]2CCCN2C(=O)OC(C)(C)C)o1 | -13 | 1.3 | 13 | 24
CCn1c(C(=O)NCCCN2CCc3ccccc3C2)cc2sccc21 | x | -2.8 | x | x
COc1cc(CNC2CCCC2)cc(OC)c1 | 1 | -0.068 | -1 | -13
C=CCn1c(SCC(=O)c2ccc(OC)cc2)nnc1C(C)NC(=O)c1cccs1 (stereo not drawn) | -49 | 0.087 | 49* | 94*
N#Cc1ccc(CSc2nnc(-c3cccs3)n2-c2ccccc2)cc1 | 6 | -5.8* | -6 | -118
Cc1cc(C)cc(N(CC(=O)Nc2cccc(C)n2)S(=O)(=O)c2c(C)noc2C)c1 | 5 | -2.6 | -5 | -48
COC(C)(C)[C@]12CC(O)(c3ccccc3)ON1[C@H]1CCCCC1N2O (stereo partly drawn) | 5 | -0.77 | -5 | -53
O=C(CN(C1CCCCC1)S(=O)(=O)c1ccc(F)cc1)Nc1ccc2c(c1)OCO2 | 14 | -5.6* | -14 | 23
SMILES | NFkB transloc pot | Cav3 T inh | IL1B NFkB inh | HUVEC tox IL1B
COc1ccc(NC(=S)NC(NC(=O)c2ccc(Cl)cc2Cl)C(Cl)(Cl)Cl)c([N+](=O)[O-])c1 (stereo not drawn) | -5 | -5.1* | 5 | -5
CC1CCc2nc(NC(=O)CN3CCN(c4ccc(F)cc4)CC3)sc2C1 (stereo not drawn) | 10 | -5* | -10 | -3
CCOc1ccc(NC(=O)CSC(N)=O)cc1 | x | -4.7* | x | x
CC(NC(=O)CCCN1C(=O)c2ccccc2C1=O)c1ccc2c(c1)CCCC2 (stereo not drawn) | -19 | -4.2* | 19 | -6
Cc1[nH][nH]c(=O)c1C(c1c(C)[nH][nH]c1=O)c1cn(Cc2cccc3ccccc23)c2ccccc12 | x | -5.1* | x | x
O=C1c2[nH]nc(-c3ccccc3O)c2C(c2cccc(Cl)c2)N1Cc1ccco1 (stereo not drawn) | 4 | -4.3* | -4 | -14
Cc1ccc(C(=O)CSc2nnc(CNc3ccc(C)cc3C)n2Cc2ccco2)cc1 | 1 | -9.7* | -1 | 5
CC1CCN(C(=S)c2cn(Cc3ccccc3F)c3ccccc23)CC1 | -14 | -6.5* | 14 | -6
COc1cc(S(=O)(=O)n2nnc3ccccc32)c(OC)cc1Cl | 18 | -0.3 | -18 | 87*
CCOC(=O)C1CCCN(C(=O)c2cc3c(=O)n(C)c4ccccc4c3n2C)C1 (stereo not drawn) | 14 | 3.1* | -14 | 6
CN1CCN(C(=O)C2=C[C@H](c3ccc(C(F)(F)F)cc3)C[C@H](OCc3ccc(CO)cc3)O2)CC1 | x | 0.83 | x | x
Cc1cc(/C=N/NC(=O)Cn2c3ccccc3c(=O)c3ccccc32)c(C)n1-c1ccccc1 | 11 | x | -11 | -55
Cc1ccc2c(CC(=O)NCc3ccco3)coc2c1C | 4 | -9.4* | -4 | -8
CCCC(C(=O)NCc1ccco1)N(C(=O)CNS(=O)(=O)c1ccccc1)c1ccccc1OC (stereo not drawn) | 38 | -5.4* | -38 | -39
CCN(CC)C(=O)CSc1nnc(CNc2ccc(F)cc2)o1 | 9 | 0.4 | -9 | 9
CSc1cccc(NC(=O)CN(c2ccc(C)cc2C)S(C)(=O)=O)c1 | 2 | -7.9* | -2 | 40
O=C(NCc1ccco1)C1CCN(c2nc3ccccc3n2Cc2ccccc2F)CC1 | -5 | -7.1* | 5 | -4
CCOC(=O)Cc1nn2c(=O)cc(C)nc2s1 | 17 | -5* | -17 | -31
O=C(N[C@@H](Cc1ccccc1)C(=O)NC1CCCCCC1)c1ccco1 | u | -0.018 | -48 | 8
Cc1ccc(C(=O)NC(=S)NNC(=O)c2ccccc2[N+](=O)[O-])cc1 | -11 | -8* | 12 | 23
CC(=O)c1ccccc1NC(=O)CSc1nnc2ccccn12 | -5 | x | 5 | 4
CCC1(c2cccc(Cl)c2)NC(=O)N(Cc2cc(C(=O)OC)c(C)o2)C1=O (stereo not drawn) | -9 | -5.5* | 9 | -8
COc1nc(-c2ccccc2)ccc1-c1noc(-c2ccccc2F)n1 | -2 | -0.95 | 2 | -17
c1ccc(Cc2nnc(-c3ccccc3)o2)cc1 | -57 | -5.5* | u | -11
CC(=O)Nc1ccc(S(=O)(=O)N2CCC(c3nc4ccc(C)cc4[nH]3)CC2)cc1 | x | 0.8 | x | x

Compound activity from PubChem BioAssay.
